Compound activity deposited in PubChem BioAssay by National Center for Advancing Translational Sciences (NCATS).
GPT2 inh: Primary qHTS assay for inhibitors of Glutamate pyruvate transaminase 2 (GPT2); Potency, µM (series often up to 57.7 µM), inactives show at the top dose activity change, negative = inhibition, most hits filed as inhibitors; hit rate 0.25% among 100,000; Recombinant GPT2, coupled pyruvate oxidase/HRP Amplex Red fluorescence; also: % is scaled to controls: 0 for no effect and ±100 for the full control effect; nearly all actives have a fitted effect of over 60% in size
Target sequence (Q8TD30 whole entry, looked up): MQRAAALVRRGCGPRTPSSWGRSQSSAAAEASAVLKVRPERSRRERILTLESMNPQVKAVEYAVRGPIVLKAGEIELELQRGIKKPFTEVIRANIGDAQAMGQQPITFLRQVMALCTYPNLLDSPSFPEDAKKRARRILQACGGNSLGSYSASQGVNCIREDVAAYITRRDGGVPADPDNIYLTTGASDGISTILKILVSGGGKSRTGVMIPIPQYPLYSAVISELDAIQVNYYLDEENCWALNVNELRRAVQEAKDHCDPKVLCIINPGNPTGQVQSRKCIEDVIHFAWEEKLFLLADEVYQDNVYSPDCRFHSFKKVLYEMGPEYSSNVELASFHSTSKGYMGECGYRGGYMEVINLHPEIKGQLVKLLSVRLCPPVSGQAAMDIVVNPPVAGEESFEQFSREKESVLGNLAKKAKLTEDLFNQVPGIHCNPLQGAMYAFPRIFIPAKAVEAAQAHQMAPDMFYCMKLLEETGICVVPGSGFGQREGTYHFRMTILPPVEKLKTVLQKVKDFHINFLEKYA
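Fluorescence of coupled pyruvate oxidase/HRP/Amplex Red system (50uM Amplex, 30 min, dark) reports pyruvate formed by GPT2. Enzyme reaction: 10ng/uL GPT2, 2mM L-alanine, 250uM a-KG, 30 min room temperature, pH 7.5; 50uM AOA control.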
FLuc inh: Firefly luciferase inhibition profiling of diverse chemical library using quantitative high-throughput screening; Luciferin 4-monooxygenase (Photinus pyralis), P08659; purified P. pyralis luciferase, luminescence, biochemical; Potency, µM (titrated, usually from 115 µM), most hits filed as inhibitors; hit rate 2.5% among 76,000; AID 1347043, 2019; also: % is scaled to controls: 0 for no effect and ±100 for the full control effect; nearly all actives have a fitted effect of over 65% in size
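Luminescence read by CCD imaging after purified firefly luciferase (10nM final) was added to substrate buffer holding 10uM D-luciferin and 10uM ATP, pH 7.5, pre-dosed with compound.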
HEK293 tox: Cytotoxic Profiling in HEK 293 Cell Line of Diverse Libraries Using Quantitative High-Throughput Screening; Potency, µM (series often up to 115 µM), inactives show at the highest dose activity change, negative = cytotoxicity, most hits filed as inhibitors; AID 1345083, 2018; hit rate 6.6% among 94,000; HEK 293 viability, ATP luminescence (CellTiter-Glo), 48-72 h; also: % is scaled to controls: 0 for no effect and ±100 for the full control effect; nearly all actives have a fitted effect of over 60% in size
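ATP-coupled CellTiter-Glo luminescence served as viability read-out, recorded 10 min after reagent addition at room temperature. HEK 293 cells, 250 cells/well, had been incubated with pintool-transferred compound for 48 or 72 hr at 37 degree Celsius.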
NIH3T3 tox: Cytotoxic Profiling in NIH 3T3 Cell Line of Diverse Libraries Using Quantitative High-Throughput Screening; NIH 3T3 viability, CellTiter-Glo ATP luminescence, 48-72 h; Potency, µM (series often up to 96.7 µM), for the others: at the highest dose activity change, negative = cytotoxicity, actives largely listed as inhibitors; hit rate 4.3% among 94,000; also: % is scaled to controls: 0 for no effect and ±100 for the full control effect; nearly all actives have a fitted effect of over 55% in size
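Luminescent ATP readout (CellTiter-Glo, 10 min RT) after 48 or 72 hr compound exposure of NIH 3T3 cells seeded at 400 cells/well in 1536-well format; quantitative HTS.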
NPR1 antag: Natriuretic polypeptide receptor (hNpr1) antagonism - Primary qHTS. HEK293 hNpr1 GloSensor cGMP, ANP-stimulated luminescence. Potency, µM (doses to about 46.3 µM), for the others: at the highest dose activity change, negative = inhibition, actives largely listed as inhibitors. hit rate 1.6% among 76,000; calls by dose curve; also: % is scaled to controls: 0 for no effect and ±100 for the full control effect; nearly all actives have a fitted effect of over 60% in size
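Compound pre-incubated 30 min at room temperature on GloSensor-loaded HEK293 cells stably carrying hNpr1 and the pGS-40F cGMP biosensor. Stimulation uses hNppA at 0.1 nM final; luminescence is taken at baseline and 20 min post-agonist.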
NPR1 antag cnf: Natriuretic polypeptide receptor (hNpr1) antagonism - Confirmation; shares compounds with NPR1 antag; HEK293 hNpr1 cGMP GloSensor luminescence, ANP-stimulated; Potency, µM (doses to about 57.6 µM), for inactives: at the highest dose activity change, negative = inhibition, hits mostly inhibitors; hit rate 76% among 1,400; calls by dose curve; also: nearly all actives have a fitted effect of over 70% in size
Npr2 selectivity: Natriuretic polypeptide receptor (hNpr2) antagonism - Subtype selectivity assay; shares compounds with NPR1 antag; HEK293 hNpr2 GloSensor cGMP luminescence, CNP-stimulated; Potency, µM (top dose mostly 57.6 µM), for the others: at the top dose activity change, negative = inhibition, actives largely listed as inhibitors; hit rate 67% among 1,400; AID 1347046, 2019; calls by dose curve; also: nearly all actives have a fitted effect of over 70% in size
FLuc inh counter: Natriuretic polypeptide receptor (hNpr1) antagonism - Confirmation firefly luciferase (FLuc) inhibition counterscreen. shares compounds with NPR1 antag. purified FLuc enzyme, luminescence, Km substrate. Potency, µM (titrated, usually from 57.6 µM), without a hit: at the top dose activity change, negative = inhibition, actives largely listed as inhibitors. hit rate 0.7% among 1,400; also: series mostly up to about 58 µM; 0% is about no effect
GloSensor ctrl: Natriuretic polypeptide receptor (hNpr1) antagonism - Counterscreen GloSensor control cell line | shares compounds with NPR1 antag | hit rate 69% among 1,400 | HEK293 GloSensor cGMP, SNP-stimulated, luminescence | AID 1347051, 2019 | Potency, µM (top dose mostly 57.6 µM), inactives show top-dose activity change, negative = inhibition, actives largely listed as inhibitors; calls by dose curve; also: % is scaled to controls: 0 for no effect and ±100 for the full control effect; nearly all actives have a fitted effect of over 70% in size
* hit, by the source's call; i = inactive; ? = inconclusive; nt = no result given; [ ] = dose if it differs, or a comment. The list is not random: actives were taken first. Their share in the collection is about 10%. Unless noted, calls follow the shape of the dose curve; as a rule, active = well fitted curve in the direction sought with a large enough effect; inconclusive = small, poorly fitted or top-dose-only effect, or another doubt; inactive = no such curve, though single readings can be large; an effect the other way counts as inactive or inconclusive. Potency is read from the fitted curve at half-maximal effect.

SMILES | GPT2 inh | FLuc inh | HEK293 tox | NIH3T3 tox | NPR1 antag | NPR1 antag cnf | Npr2 selectivity | FLuc inh counter | GloSensor ctrl
COC1CN(c2ccc(C)cc2)C12CCN(C(=O)CCc1nc3ccccc3s1)CC2 (centres undefined) | i | i | ? | ? | -8% | nt | nt | nt | nt
CCC(=O)N[C@H]1CC[C@H](C(=O)N(C)c2ccc(-c3nc4ccccc4o3)cc2)C1 | i | nt | nt | nt | nt | nt | nt | nt | nt
COc1ccccc1CC(=O)N1CCCc2ncc(C(=O)Nc3cccc(F)c3)cc21 | i | i | 63µM* | 89µM* | 32µM* | 35µM* | 35µM* | -15%[86.2 µM] | 35µM*
OCC1CN(c2ccncn2)CC12CCN(Cc1cc(F)c(F)c(F)c1)CC2 (centres undefined) | -1% | i | ? | -38% | ? | ? | -28% | -1% | -28%
COC[C@@H]1CN(c2cnccn2)C[C@H]1C(=O)Nc1ccc(OC)nc1 | i | i | -7% | -8% | -2% | nt | nt | nt | nt
O=C(NC1CCCC1)N1CCC(C(=O)N2CCCC(c3nc4ccncc4[nH]3)C2)CC1 (centres undefined) | -2% | nt | ? | -16% | nt | nt | nt | nt | nt
CCN(CC)Cc1cnc2c(C(=O)NC(C3CC3)C3CC3)cnn2c1 | -4% | i | -14% | -18% | 7% | nt | nt | nt | nt
CC1(C)[C@H](Cc2cc(COc3ccccc3)on2)C[C@@H]1NC(=O)c1cccs1 | -4%[88.5 µM] | i | ? | 40µM* | 40µM* | 35µM* | 40µM* | -2%[86.2 µM] | 31µM*
O=C(NCc1cccc(Cl)c1)c1ccc2nnc(C3CCOCC3)n2c1 | nt | nt | 2% | -36% | nt | nt | nt | nt | nt
CCN1CCN(CCCNC(=O)C2CCCCC(=O)N2Cc2cccc(OC)c2)CC1 (centres undefined) | -2% | nt | -4% | -13% | nt | nt | nt | nt | nt
Cc1cccc(CC(C)NC(=O)c2ccc3nc(Cc4ccccc4F)oc3c2)n1 (centres undefined) | -4% | ? | ? | -23% | 1% | nt | nt | nt | nt
N#Cc1cccc(-c2ccnc(N[C@H]3CO[C@H]4[C@@H]3OC[C@H]4OC(=O)Nc3ccc(Oc4ccccc4)cc3)n2)c1 | -4% | i | ? | ? | ? | ? | -25% | -2% | ?
CC1Oc2ccc(NC(=O)c3ccc(F)cc3)cc2CN(Cc2ccc3c(c2)OCO3)C1=O (centres undefined) | -7% | i | ? | ? | ? | 24µM* | ? | 1% | 31µM*
O=C(Nc1ccc(Cl)cc1Cl)c1c[nH]c2cccnc12 | i | nt | ? | ? | nt | 21µM* | 14µM* | 0.96µM* | ?
O=C(NCc1cccc(C(F)(F)F)c1)c1nc2sccn2c1-c1ccc(F)cc1 | -12%[88.5 µM] | nt | ? | ? | nt | nt | nt | nt | nt
CC(C)(C)c1noc(-c2nnn3c2COC(c2ccc(Cl)cc2)C3)n1 (centres undefined) | -8% | i | ? | ? | ? | 19µM* | ? | 3% | -2%
COc1cccc(-c2cc(C3CCN(S(=O)(=O)c4ccc(C(C)=O)cc4)CC3)[nH]n2)c1 | i | i | ? | ? | 14µM* | 24µM* | 24µM* | -2% | 24µM*
COc1cccc(-c2noc(CC3CCN(C(=O)c4ccccc4)CC3)n2)c1 | i | i | 40µM* | ? | 7.9µM* | 9.7µM* | 11µM* | -6% | 9.7µM*
O=C(c1ccc(F)cc1)N1C[C@@H]2C[C@H](C1)c1ccc(NS(=O)(=O)c3cccc(F)c3)c(=O)n1C2 | -18% | i | -15% | -16% | -8% | nt | nt | nt | nt
COc1ccc(C(=O)N2CCCN(c3cc(-c4ccccc4)[nH]n3)CC2)c(C)c1 | -25% | i | ? | ? | 11µM* | 17µM* | 19µM* | 1% | 17µM*
N#Cc1ccc(CNC(=O)[C@@H]2Cc3nc[nH]c3CN2Cc2cc3ccccc3o2)cc1 | i | i | ? | ? | 2%[70.6 µM] | nt | nt | nt | nt
COc1ccc(C(=O)Nc2ccc(-c3noc([C@@H]4CCCN4Cc4ccc(F)c(F)c4)n3)cn2)cc1 | -7% | i | ? | ? | 10µM* | 7.7µM* | 9.7µM* | -16% | 8.6µM*
Cc1cccc(CC(=O)N2CCCN(c3cc(-c4ccc(Br)cc4)[nH]n3)CC2)c1 | ? | i | ? | 32µM* | ? | ? | 24µM* | 3% | 24µM*
O=C(N1CCC(c2ccccc2)CC1)C1(c2ccc(Cl)cc2)CCOCC1 | i | nt | ? | ? | nt | ? | ? | 4% | -19%
Cc1ccc(S(=O)(=O)N2CCC(n3cnnc3-c3ccccc3)CC2)c(C)c1 | i | i | ? | ? | -29% | ? | ? | 6% | -21%
O=C1N(C2CCCCC2)C[C@H]2CN(Cc3ccc(C(F)(F)F)cc3)CCN12 | i | i | ? | ? | 13µM* | 16µM* | 20µM* | -14%[86.2 µM] | 16µM*
O=c1[nH]c(C2CCCN(Cc3ccc(-c4cccs4)cc3)C2)nc2ccc(F)cc12 (centres undefined) | -1% | i | 40µM* | ? | 16µM* | 24µM* | 27µM* | 1% | 31µM*
